Assay results published in PubChem BioAssay (NCI).
“And” between values parts separate entries of the source, which are not always exact repeats. Equal values may be shown once. About 83,000 compounds went through this panel and 20% of them were active in at least one assay; those are over-represented in the sample as a whole.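 Growth was measured after 48 h exposure to one concentration of compound in 96-well plates. Values under 10 count as active.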 The source made the active and inactive calls.

Tests used:
Test in all cases: NCI-60 one-dose screen, 48 h (100 = growth as untreated, 0 = no growth, -100 = all killed)
Details in all cases: 10 µM unless noted
[1] = test system: T-47D breast
[2] = test system: BT-549 breast
[3] = test system: MDA-MB-435 melanoma
[4] = test system: SW-620 colon
[5] = test system: MCF7 breast
[6] = test system: HCT-116 colon
[7] = test system: HCC-2998 colon
[8] = test system: KM12 colon

Measured: growth

COc1cc(CNC(=O)CCCC/C=C/C(C)C)ccc1OCc1cn(-c2ccc([N+](=O)[O-])cc2)nn1
inactive: [1] 64% | [2] 80.4% | [3] 99.7% | [4] 99.8% | [5] 83.4% | [6] 77.2% | [7] 108% | [8] 90%

COc1ccc(/C(C)=C(\c2ccc(OCCN3CCCCCC3)cc2)c2ccc(OC(=O)C3CCCCC3)cc2)cc1
active: [1] -57% | [2] -78.2% | [3] -77.1% | [4] -49.8% | [5] -23.6% | [6] -63.9% | [7] -79% | [8] -54.1%

CCC(=C(c1ccc(OCCCN(C)C)cc1)c1ccc(OCCCN(C)C)cc1)c1ccc(Cl)cc1
active: [1] -66.8% | [2] -92.6% | [3] -95.5% | [4] -73.7% | [5] -79.2% | [6] -94% | [7] -80.8% | [8] -78.7%

Cc1ccc(-c2nc3nc(-c4ccc(F)cc4)nc(N4CCCNCC4)c3o2)cc1
active: [1] -63.8% | [2] -76.9% | [3] -95.7% | [4] -84.6% | [5] -72.4% | [6] -87.2% | [7] -89.3% | [8] -86.3%

O=C(/C=C/c1cccs1)Nc1ncc(Cc2ccc(Cl)c(Cl)c2)s1
active: [3] -23.2%
inactive: [1] 49% | [2] 80.9% | [4] 37.5% | [5] 26.8% | [6] 45.2% | [7] 53.8% | [8] 22%

COc1cc(CNC(=O)CCCC/C=C/C(C)C)ccc1O
inactive: [1] 97.4% and 96.2% | [2] 125% and 83.4% | [3] 99% and 106% | [4] 113% | [5] 103% and 96.7% | [6] 96.4% and 100% | [7] 143% and 109% | [8] 106% and 108%

COC(=O)c1nc(-c2ccc(C)cc2)oc1Sc1ccc(C)cc1
inactive: [1] 72.9% | [2] 101% | [3] 103% | [4] 103% | [5] 93.7% | [6] 99.4% | [7] 110% | [8] 98.6%

CC12CCC(C(=O)CC1=O)C2(C)C (centres undefined)
inactive: [1] 105% and 93.4% | [2] 110% and 104% | [3] 106% and 110% | [4] 105% and 109% | [5] 103% and 98.4% | [6] 106% and 97.1% | [7] 108% and 98.5% | [8] 108% and 101%
